According to the supplement of paper PMC6522484:
± gives the standard deviation of the averaged measurements.

tested on: DLD1; test: TCF/Wnt firefly luciferase reporter signal relative to plate median (fraction of plate median); higher = higher Wnt reporter signal; settings: 5 µM; treatment time 24 h; reporter: 7TFP
Outline: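 Normalisation used webcellHTS2 in additive mode without log transformation, scaling each well's luminescence to the plate median. The luminescence was firefly luciferase or CellTiterGlo, read on a Tecan F500 from parallel plates of colorectal cancer cells stably transduced with lentiviral TCF/Wnt firefly luciferase reporters. Those cells had been given library compounds at a final 5 µM for 24 h, and two independent replicates were averaged.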

Row | Structure (SMILES) | TCF/Wnt firefly luciferase reporter signal
1 | CN(C)CCc1c[nH]c2ccc(Cn3cncn3)cc12 | 1.09 ± 0.2
2 | O=c1c(O)c(-c2ccc(O)c(O)c2)oc2c(O[C@@H]3O[C@H](CO)[C@@H](O)[C@H](O)[C@H]3O)c(O)cc(O)c12 | 1.1 ± 0.078
3 | CCCNC(C)C(=O)Nc1ccccc1C (centres undefined) | 0.912 ± 0.028
4 | CC(=O)O[C@@H]1C[C@H]2C(C)(C)[C@@H](O)CC[C@]2(C)[C@H]2CC[C@@]3(C)[C@H](c4ccoc4)OC(=O)[C@H]4O[C@]43[C@@]21C [beta-DIHYDROGEDUNOL] | 1.02 ± 0.035
5 | COc1ccc2c(c1)c(CC(=O)O)c(C)n2C(=O)c1ccc(Cl)cc1 | 1.08 ± 0.014
6 | COc1ccc(-c2coc3c(OC)c(OC)cc(O)c3c2=O)cc1 | 1.08 ± 0.064
7 | C=C1C[C@]23C[C@@]1(O)CC[C@H]2[C@@]12C=C[C@H](O)[C@@](C)(C(=O)O1)[C@H]2[C@@H]3C(=O)O | 0.88 ± 0.0028
8 | C[C@H]1[C@H](C)CC[C@]2(CO)CC[C@]3(C)C(=CC[C@@H]4[C@@]5(C)CC[C@H](O)C(C)(C)[C@@H]5CC[C@]43C)[C@H]12 | 0.871 ± 0.16
9 | CC(=O)Oc1cccc(O)c1 | 0.952 ± 0.097
10 | CCN(CC)C(C)CN1c2ccccc2Sc2ccccc21 (centres undefined) | 0.927 ± 0.3
11 | CCCCCC1C(=O)CCC1CC(=O)O (centres undefined) | 1.06 ± 0.099
12 | OC[C@H]1O[C@@H](Oc2ccc(O)cc2)[C@H](O)[C@@H](O)[C@@H]1O | 0.963 ± 0.095
13 | O=C(O)c1nc2cc(Cl)c(Cl)cc2nc1O | 0.831 ± 0.0014
14 | C[C@@H]1O[C@H]2O[C@@H]3[C@@H](C)OC(c4ccc5c(c4O)C(=O)c4ccc(C[C@@](C)(O)CC(=O)O)c(O)c4C5=O)C[C@H]3O[C@H]2CC1=O (some centres undefined) [Fridamycin D] | 1.14 ± 0.057
15 | CN1C(C)(C)CCCC1(C)C | 0.982 ± 0.011
16 | N[C@@H](Cc1cc(I)c(Oc2cc(I)c(O)c(I)c2)c(I)c1)C(=O)O | 1.19 ± 0.057
17 | COc1cc2c(cc1OC)-c1cc3ccc(OC)c(OC)c3c[n+]1CC2 | 1.105 ± 0.0071
18 | CN1CCC[C@@H]1Cc1c[nH]c2ccc(CCS(=O)(=O)c3ccccc3)cc12 | 0.945 ± 0.18
19 | CCC(=O)NCC[C@@H]1CCc2ccc3c(c21)CCO3 | 0.827 ± 0.037
20 | O=C(Nc1ccc([N+](=O)[O-])cc1Cl)c1cc(Cl)ccc1O | 0.92 ± 0.064

Row | Structure (SMILES) | TCF/Wnt firefly luciferase reporter signal
21 | C=CC1=C(C(=O)O)N2C(=O)[C@@H](NC(=O)/C(=N\O)c3csc(N)n3)[C@H]2SC1 | 0.941 ± 0.052
22 | CC(N)C12CC3CC(CC(C3)C1)C2 (centres undefined) | 0.962 ± 0.03
23 | CCCCCC/C=C\CCCCCCCc1cccc(O)c1C(=O)O | 0.985 ± 0.14
24 | C[N+](C)(C)CC(=O)O | 0.906 ± 0.1
25 | Cc1nc2ccccc2c(=O)[nH]1 [2-Methyl-3H-quinazoline-4-on] | 1.01 ± 0.09
26 | CNC[C@H](O)c1ccc(O)c(O)c1 | 1.11 ± 0.064
27 | CC(C)Oc1ccc2c(=O)c(-c3ccccc3)coc2c1 | 1.24 ± 0.21
28 | Oc1ccc2c(c1)O[C@H](c1ccc(O)c(O)c1)[C@@H](O)C2 | 0.926 ± 0.058
29 | Cc1cc2c(s1)Nc1ccccc1N=C2N1CCN(C)CC1 | 1.05 ± 0.071
30 | CC1(C)C[C@@H]2/C(CO)=C\C=C/[C@@](C)(O)CC[C@]21O | 1.11 ± 0.24
31 | COc1cc(NS(=O)(=O)c2ccc(N)cc2)nc(OC)n1 | 0.895 ± 0.28
32 | C=C1C(=O)[C@]23[C@H](CC[C@@H]1[C@@H]2O)[C@]12CO[C@@]3(O)[C@H](O)[C@H]1C(C)(C)CC[C@@H]2O | 0.876 ± 0.015
33 | Oc1ccc2c(c1)OC[C@]1(O)Cc3cc(O)c(O)cc3[C@H]21 | 1.15 ± 0.11
34 | Cc1cc(O)c(C)c(O)c1C(=O)O | 0.792 ± 0.36
35 | C[C@@H]1CC[C@]2(C(=O)O[C@@H]3O[C@H](CO)[C@@H](O)[C@H](O)[C@H]3O)CC[C@]3(C)C(=CC[C@@H]4[C@@]5(C)C[C@@H](O)[C@H](O)[C@@](C)(CO)[C@@H]5CC[C@]43C)[C@@H]2[C@]1(C)O [Nigaichigoside F1] | 1.08 ± 0.028
36 | CC(=O)N1CCN(c2ccc(OCC3COC(Cn4ccnc4)(c4ccc(Cl)cc4Cl)O3)cc2)CC1 (centres undefined) | 1.05 ± 0.05
37 | N/C(=N\C(=O)c1nc(Cl)c(N)nc1N)NCc1ccccc1 | 1.07 ± 0.16
38 | CC(C)(Sc1cc(C(C)(C)C)c(O)c(C(C)(C)C)c1)Sc1cc(C(C)(C)C)c(O)c(C(C)(C)C)c1 | 1.01 ± 0.035
39 | NC(CO)C(=O)NNCc1ccc(O)c(O)c1O (centres undefined) | 1.07 ± 0.021
